Screens: PubChem, National Center for Advancing Translational Sciences (NCATS)
Shown are actives, neighbours in structure and some others; about 20% of the full set was active somewhere.
Pf growth 48h: Primary qHTS for delayed death inhibitors of the malarial parasite plastid, 48 hour incubation; P. falciparum luciferase growth in erythrocytes, 48 h; Potency, µM (titrated, usually from 28.7 µM), most hits filed as inhibitors; AID 504832, 2011; 310,000 tested, 5.9% active
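Read-out is firefly luciferase luminescence from an integrated reporter in P. falciparum, so falling signal marks reduced parasite growth. Infected erythrocytes were at 2% hematocrit and 0.1% parasitemia (final) in Albumax-supplemented RPMI 1640.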
HCMV antiviral: qHTS Assay for inhibitors of the human cytomegalovirus (HCMV); HFF cells, HCMV-luciferase reporter, 72 h; hits give low values; 410,000 tested, 4.5% active; activity change, negative = inhibition, % at 57.5 µM; in the data active means activity change below about -60%; inconclusive means no clear call, values can overlap the other calls; inactive means above about -39%
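HFF cells seeded 16 h at 37C, treated with compounds, infected with luciferase-reporter HCMV at MOI 1 PFU/cell; luciferase read at 72 h post infection, normalized to buffer-only and Salinomycin controls.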
Shiga toxin inh: A qHTS for Small Molecule Inhibitors of Shiga Toxin | Vero cells, Shiga toxin protein synthesis inhibition reporter | inhibition, % at 38.7 µM | 290,000 tested, 9.2% active | AID 2315, 2010; in the data active means inhibition mostly above about 28%, no sharp cut-off; inactive means mostly below about 43%
Pf growth 96h: Primary qHTS for delayed death inhibitors of the malarial parasite plastid, 96 hour incubation. P. falciparum luciferase reporter growth, 96 h. 320,000 tested, 6.9% active. Potency, µM (top dose mostly 28.7 µM), actives largely listed as inhibitors. AID 504834, 2011
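Parasite growth measured via integrated firefly luciferase reporter in P. falciparum. Infected erythrocytes at 2% hematocrit, 0.05% parasitemia final were treated 96 hours at 37 C under 5% CO2, and luminescence was read.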
Cycloheximide cs: Cycloheximide Counterscreen for Small Molecule Inhibitors of Shiga Toxin; cell reporter, cycloheximide protein synthesis inhibition counterscreen; 300,000 tested, 12% active; max response, %; AID 2314, 2010; in the data active means max response mostly above about 13%, no sharp cut-off; inactive means mostly below about 14%; further: read at 38.3 µM for the half of the compounds with a filed dose
Each line names hits and unclear results; the compound was inactive in the other large screens. Unless noted, the call rests on the fitted dose curve; in most records, active means well fitted inhibition curve with a large enough effect; inconclusive means small, poorly fitted or top-dose-only effect, or another doubt; inactive means no such curve, though single readings can be large or run the other way.

CCOC(=O)c1c(NCc2ccc3c(c2)OCO3)c2ccccc2[nH]c1=O	Cycloheximide cs 19.2
CC(C)C[C@H]1CN([C@@H](Cc2ccc(O)cc2)CN2CCC[C@@H]2CN2C(=S)NC[C@@H]2Cc2ccccc2)C(=S)N1CC1CCCCC1	none (no result: Pf growth 48h, Shiga toxin inh, Pf growth 96h, Cycloheximide cs)
CC1CCCN(S(=O)(=O)c2ccc3c(c2)c(=O)nc2ccc(Cl)cn23)C1 (configuration not stated)	Pf growth 48h inconclusive, Pf growth 96h inconclusive
C=Cn1cc[n+](CC(=O)c2ccc(Br)s2)c1	Pf growth 48h inconclusive, Pf growth 96h 3.3µM
Cc1ccc(S(=O)(=O)CCC(=O)N2CCN(c3ccc(Cl)cc3)CC2)cc1	HCMV antiviral -70, Pf growth 96h inconclusive
O=C(NCc1ccccc1)c1noc2c1CCCCC2	Shiga toxin inh 84, Pf growth 96h 9.3µM, Cycloheximide cs 46
Cc1c(Cl)cccc1NC(=O)Cn1cc(C(=O)C2CCCCC2)c2ccccc21	HCMV antiviral -70 (no result: Pf growth 48h, Shiga toxin inh, Pf growth 96h, Cycloheximide cs)
N=c1n(N)c2ccccc2n1CC(=O)c1ccc(Br)cc1	none (no result: Shiga toxin inh)
Cc1ccc2c(COC(=O)c3ccccc3F)cc(=O)oc2c1	Shiga toxin inh 128, Cycloheximide cs 27
Cc1ccc(CN(C(=O)c2ccccc2Br)C2CCS(=O)(=O)C2)o1 (configuration not stated)	none (no result: Pf growth 48h, Shiga toxin inh, Pf growth 96h, Cycloheximide cs)
CN(c1cccc(NC(=O)c2cccc([N+](=O)[O-])c2)c1)S(C)(=O)=O	Pf growth 48h inconclusive, Cycloheximide cs 27
CCOC(=O)CC(=O)CSc1nccc(-c2cccnc2)n1	none
CNC(=O)c1ccccc1-c1cn(C)c2ccccc2c1=O	none
FC(F)(F)c1ccccc1CN1CCN(C2CCCCCC2)CC1	HCMV antiviral inconclusive
COc1ccccc1/C=c1\sc2nc(-c3ccccc3OC)nn2c1=O	none
CCn1nnc(NC(=O)c2cccnc2)n1	none
O=C(NC(=S)NNC(=O)c1ccccc1O)c1ccccc1	Pf growth 48h inconclusive, Shiga toxin inh 55, Pf growth 96h inconclusive
CC(C)C1Oc2ccccc2N(CC(=O)NC2CCCCC2)C1=O (configuration not stated)	none
NC(=S)NN=Cc1cc(-c2cccc(N)c2)ccn1	HCMV antiviral -100 (no result: Pf growth 48h, Shiga toxin inh, Pf growth 96h, Cycloheximide cs)
O=C1NC(=Nc2ccccc2)S/C1=C\c1cccn1-c1ccccc1	Shiga toxin inh 60.6, Pf growth 96h inconclusive, Cycloheximide cs 46.9 (no result: Pf growth 48h)
COc1cc(NC(=O)c2ccno2)cc(C(=O)Nc2cccc(C(F)(F)F)c2)c1	Pf growth 48h inconclusive, Pf growth 96h inconclusive
Cc1ccc(NC(=O)CN(c2ccccc2)S(=O)(=O)N(C)C)cc1	none
Cn1ccnc1SCC(=O)c1cccc(C(F)(F)F)c1	Shiga toxin inh 72, Cycloheximide cs 26
COC(=O)c1cccc(NC(=O)CCCOc2ccccc2)c1	Pf growth 48h inconclusive
COc1ccc(N2C(=O)C(CC(=O)O)S/C2=N\N=C\c2cccs2)cc1 (configuration not stated)	none
CC1CCCCN1C(=O)CSc1c2c(nc3cc(Cl)ccc13)CCCC2 (configuration not stated)	none (no result: Pf growth 48h, Shiga toxin inh, Pf growth 96h, Cycloheximide cs)
COc1cccc(CN2CCN(Cc3nc(-c4cccc(F)c4F)oc3C)CC2=O)c1	Pf growth 48h 13µM, Pf growth 96h inconclusive
Cc1ccc([N+](=O)[O-])cc1NC(=O)Cc1ccc(F)cc1	none
Cc1ccc(NCCC(=O)c2cccc([N+](=O)[O-])c2)cc1	Shiga toxin inh 19, Cycloheximide cs 29
c1ccc(COc2ccccc2CNc2nn[nH]n2)cc1	HCMV antiviral inconclusive, Pf growth 96h inconclusive
CCCn1c(SCC(=O)N2c3ccccc3Sc3ccccc32)nc2ccccc21	Pf growth 48h 13µM, Pf growth 96h 3.7µM
CCCC(=O)Nc1cccc(C(=O)Nc2nccs2)c1	none (no result: Pf growth 96h)
COc1ccc(C(=O)NC2CCSc3ccccc32)cc1F (configuration not stated)	Pf growth 48h inconclusive, Pf growth 96h inconclusive, Cycloheximide cs 13
CC(C)(Oc1ccc(Cl)cc1)C(=O)N(Cc1ccccc1)c1ccccn1	Pf growth 48h inconclusive, HCMV antiviral inconclusive, Pf growth 96h 1.9µM
Cc1cnc(NS(=O)(=O)c2ccc(N)cc2)nc1-c1ccccc1O	none (no result: Pf growth 48h, Shiga toxin inh, Pf growth 96h, Cycloheximide cs)
CC(=O)N(CC(=O)Nc1nn(-c2ccccc2)nc1C(N)=O)Cc1ccccc1	Pf growth 48h 1µM (no result: Pf growth 96h)
C/C(=N\Nc1nc(N2CCOCC2)nc(N2CCOCC2)n1)c1cccc([N+](=O)[O-])c1	Pf growth 48h 10µM
Cc1ccc2c(c1)sc(=NC(=O)C1CC1)n2C	Shiga toxin inh 88.8, Cycloheximide cs 44.7
COc1cc2c(cc1OC)C(C)N(C(=S)NC(=O)c1ccccc1)CC2 (configuration not stated)	Pf growth 48h inconclusive, HCMV antiviral -61, Pf growth 96h inconclusive
COc1ccc(N(CC(=O)NCCC2=CCCCC2)S(=O)(=O)c2ccccc2)c(OC)c1	Pf growth 48h inconclusive
Cc1cccc2nc(COc3ccc(Cl)c4cccnc34)cn12	HCMV antiviral -80, Shiga toxin inh 102, Cycloheximide cs 33
CCCCCCC(=O)Nc1ccc(Br)cn1	Shiga toxin inh 50, Cycloheximide cs 30
O=C(CN1CCOCC1)N1CC(=O)N2[C@@H](CO)[C@H](c3ccc(Br)cc3)[C@@H]2C1	none (no result: Pf growth 48h, Shiga toxin inh, Pf growth 96h, Cycloheximide cs)
COc1ccccc1C(CNC(=O)c1ccc(NS(=O)(=O)c2ccc(C(C)=O)cc2)cc1)N1CCCC1 (configuration not stated)	none (no result: Pf growth 48h, Shiga toxin inh, Pf growth 96h, Cycloheximide cs)
O=C(NNC1CC(=O)N(c2ccccc2)C1=O)c1ccc(COc2ccccc2Cl)o1 (configuration not stated)	none
COc1ccc(OCCn2c(NC(=O)c3ccco3)nc3ccccc32)cc1	Pf growth 48h inconclusive, Cycloheximide cs 20.3
CCC1Nc2ncnc(N3CCOCC3)c2N(Cc2ccc(OC)cc2)C1=O (configuration not stated)	none (no result: Pf growth 48h, Shiga toxin inh, Pf growth 96h, Cycloheximide cs)
CCC(C)C(CO)NCCCn1cnc(C(=O)Nc2ccc(C)c(C)c2)n1 (configuration not stated)	none (no result: Pf growth 48h, Shiga toxin inh, Pf growth 96h, Cycloheximide cs)
Cc1nnsc1-c1c(C(=O)Oc2ccccc2)c(C)nn1-c1ccccc1	Pf growth 48h 9.3µM, Pf growth 96h 13µM
Oc1ccccc1/C=N/n1c2ccccc2c2ccccc21	Pf growth 48h inconclusive, Pf growth 96h 2.6µM
CC(C)C[C@H](NC(=O)[C@H](Cc1ccccc1)C[C@@H](O)[C@H](Cc1ccccc1)NC(=O)OC(C)(C)C)C(=O)N[C@@H](Cc1ccccc1)C(N)=O	none (no result: Pf growth 48h, HCMV antiviral, Pf growth 96h)
COCCCN1C(=O)C(CC(=O)NC2CCCC2)CC(C(=O)N(C(C)C)C(C)C)=C1C (configuration not stated)	none (no result: Pf growth 48h, Shiga toxin inh, Pf growth 96h, Cycloheximide cs)
